Records with an inconclusive call do not appear. Calls of active or inactive are those of the source. The calls were made as follows: active = hit-call score of the fitted dose curve at least 0.9, where 1 is the maximum; inconclusive = response in the unintended direction; inactive = score below 0.9.
Tests used:
[1] = target: human Elastase, ELANE (gene 1991) (UniProt P08246); assay: NVS_ENZ_hElastase: NovaScreen (NVS) Enzymatic Assay for human Elastase (AID 2283153)
Procedure, shortened: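 Cell-free elastase from human neutrophils, 1.5 h after dosing, activity read by absorbance. Primary screen in duplicate at 25 uM; hits (e.g., 30% inhibition) rerun in singleton concentration-response up to 50 uM, fitted versus DMSO.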

[2] = target: human Ephrin type-A Receptor 2 (EphA2), EPHA2 (gene 1969) (UniProt P29317); assay: NVS_ENZ_hEphA2: NovaScreen (NVS) Enzymatic Assay for human Ephrin type-A Receptor 2 (EphA2) (AID 2283155)
Procedure, shortened: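 Cell-free recombinant EphA2 kinase with specific substrate, 1 h, fluorescence with electrophoretic mobility-shift separation of substrate and product. Primary screen at 25 uM in duplicate; hits retested in singleton concentration-response up to 50 uM, referenced to DMSO.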

[3] = target: human Esterase Plasma (ES), BCHE (gene 590) (UniProt P06276); assay: NVS_ENZ_hES: NovaScreen (NVS) Enzymatic Assay for human Esterase Plasma (ES) (AID 2283157)
Procedure, shortened: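 Cell-free enzyme assay using esterase extracted from human plasma; colorimetric absorbance read 0.25 hour after dosing. Single-concentration duplicate screen at 25 uM, then concentration-response up to 50 uM; loss of signal scored against DMSO baseline.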

[4] = target: human FYN Proto-Oncogene, Src family Tyrosine Kinase (Fyn), FYN (gene 2534) (UniProt P06241); assay: NVS_ENZ_hFyn: NovaScreen (NVS) Enzymatic Assay for human FYN Proto-Oncogene, Src family Tyrosine Kinase (Fyn) (AID 2283161)
Procedure, shortened: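 Recombinant enzyme with fluorescent substrate, product separated by electrophoretic mobility shift; read 1 h after dosing. Duplicate 25 uM single-point screen, actives retested in concentration series; loss of signal vs DMSO.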

[5] = target: human Insulin Receptor (InsR), INSR (gene 3643) (UniProt P06213); assay: NVS_ENZ_hInsR: NovaScreen (NVS) Enzymatic Assay for human Insulin Receptor (InsR) (AID 2283168)
Procedure, shortened: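 Fluorescent substrate phosphorylation by recombinant kinase, product resolved by electrophoretic mobility shift, read 1 h after dosing. Screened in duplicate at 25 uM; hits (e.g., 30% inhibition) run in concentration-response to 50 uM; DMSO as baseline.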

[6] = target: human Dual Specificity Protein Phosphatase 3 (DUSP3), DUSP3 (gene 1845) (UniProt P51452); assay: NVS_ENZ_hDUSP3: NovaScreen (NVS) Enzymatic Assay for human Dual Specificity Protein Phosphatase 3 (DUSP3) (AID 2283152);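 also: phosphatase activity of recombinant human DUSP3 on a fluorogenic substrate without cells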
Procedure, shortened: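 Cell-free assay with recombinant human DUSP3 and fluorogenic substrate, read by fluorescence intensity. Primary screen ran duplicate at 25 uM; actives followed up in concentration series; loss of signal versus DMSO scored.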

[7] = target: human Epidermal Growth Factor Receptor (EGFR), EGFR (gene 1956) (UniProt P00533); assay: NVS_ENZ_hEGFR: NovaScreen (NVS) Enzymatic Assay for human Epidermal Growth Factor Receptor (EGFR) (AID 2283151)
Procedure, shortened: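 Cell-free kinase assay, fluorescence plus electrophoretic mobility shift separating substrate and product, read 1 hour after dosing; loss of signal vs DMSO. Duplicate screen at 25 uM, then concentration-response to 50 uM.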

[8] = target: human Fibroblast Growth Factor Receptor 1 (FGFR1), FGFR1 (gene 2260) (UniProt P11362); assay: NVS_ENZ_hFGFR1: NovaScreen (NVS) Enzymatic Assay for human Fibroblast Growth Factor Receptor 1 (FGFR1) (AID 2283159)
Procedure, shortened: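 Cell-free recombinant kinase with fluorescent substrate, product separated by electrophoretic mobility shift; read 1 hour after dosing, loss of signal relative to DMSO. Initial screen in duplicate at 25 uM, actives followed in concentration series.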

[9] = target: human IkappaB Kinase alpha (IKKa), CHUK (gene 1147) (UniProt O15111); assay: NVS_ENZ_hIKKa: NovaScreen (NVS) Enzymatic Assay for human IkappaB Kinase alpha (IKKa) (AID 2283167)
Procedure, shortened: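 Cell-free recombinant human IKKa with fluorescent substrate, product separated by electrophoretic mobility shift; read 1 hour after dosing. Primary screen duplicate at 25 uM, actives then concentration-response up to 50 uM; loss of signal relative to DMSO.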

[10] = target: human Ephrin type-A Receptor 1 (EphA1), EPHA1 (gene 2041) (UniProt P21709); assay: NVS_ENZ_hEphA1: NovaScreen (NVS) Enzymatic Assay for human Ephrin type-A Receptor 1 (EphA1) (AID 2283158);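 also: activity is signal loss versus DMSO meaning EphA1 kinase inhibition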
Procedure, shortened: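 Cell-free kinase activity with recombinant protein, 1 hour after dosing; product separated by electrophoretic mobility shift, fluorescence read. Primary screen at 25 uM in duplicate; hits run as concentration-response up to 50 uM, relative to DMSO.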

[11] = target: Histone deacetylase 3 (Homo sapiens) (UniProt O15379); assay: NVS_ENZ_hHDAC3: NovaScreen (NVS) Enzymatic Assay for human Histone Deacetylase 3 (HDAC3) (AID 2283163)
Procedure, shortened: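 Recombinant human HDAC3 with fluorescent substrate, 1 h after dosing; product separated from substrate by electrophoretic mobility shift and read by fluorescence. Primary screen at 25 uM in duplicate; actives (e.g. ≥30% inhibition) retested in concentration-response up to 50 uM.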

[12] = target: Glycogen synthase kinase-3 beta (Homo sapiens) (UniProt P49841); assay: NVS_ENZ_hGSK3b: NovaScreen (NVS) Enzymatic Assay for human Glycogen Synthase Kinase-3 beta (GSK3b) (AID 2283165)
Procedure, shortened: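 Recombinant enzyme with specific fluorescent substrate, 1 h, product separated by electrophoretic mobility shift. Primary duplicate screen at 25 uM; actives (e.g. 30% inhibition) followed in singleton concentration-response to 50 uM. Signal loss fitted versus DMSO.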

[13] = target: human c-Jun N-terminal Kinases (JNK2), MAPK9 (gene 5601) (UniProt P45984); assay: NVS_ENZ_hJNK2: NovaScreen (NVS) Enzymatic Assay for human c-Jun N-terminal Kinases (JNK2) (AID 2283171)
Procedure, shortened: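 Cell-free recombinant human JNK2 activity assay; fluorescent substrate and product separated by electrophoretic mobility shift, read 1 h after dosing. Primary duplicate screen at 25 uM; actives run in concentration-response up to 50 uM, relative to DMSO.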

[14] = target: Mitogen-activated protein kinase 3 (Homo sapiens) (UniProt P27361); assay: NVS_ENZ_hMAPK3: NovaScreen (NVS) Enzymatic Assay for human Mitogen-Activated Protein Kinase 3 (MAPK 3) (AID 2283177)
Procedure, shortened: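 Cell-free enzymatic assay with recombinant protein and specific substrate; fluorescence and electrophoretic mobility shift read-out 1 h after dosing. Primary screen duplicate at 25 uM; actives then run in concentration-response up to 50 uM, loss of signal versus DMSO.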

[15] = target: human Mitogen-Activated Protein Kinase 1 (MAPK 1), MAPK1 (gene 5594) (UniProt P28482); assay: NVS_ENZ_hMAPK1: NovaScreen (NVS) Enzymatic Assay for human Mitogen-Activated Protein Kinase 1 (MAPK 1) (AID 2283175)
Procedure, shortened: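 Cell-free recombinant human MAPK1 enzymatic assay, fluorescence/electrophoretic mobility shift read at 1 h; loss of signal vs DMSO. Primary screen in duplicate at 25 uM; actives (e.g. ≥30% inhibition) run as concentration-response up to 50 uM.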

[16] = target: human Colony Stimulating Factor 1 Receptor (CSF1R), CSF1R (gene 1436) (UniProt P07333); assay: NVS_ENZ_hCSF1R: NovaScreen (NVS) Enzymatic Assay for human Colony Stimulating Factor 1 Receptor (CSF1R) (AID 2283150)
Procedure, shortened: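 Cell-free recombinant human CSF1R kinase with fluorescent substrate, product separated by electrophoretic mobility shift; read 1 h after dosing. Primary screen at 25 uM in duplicate, actives then in concentration-response up to 50 uM, relative to DMSO.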

[17] = target: human LYN Proto-Oncogene, Src family Tyrosine Kinase (LynA), LYN (gene 4067) (UniProt P07948); assay: NVS_ENZ_hLynA: NovaScreen (NVS) Enzymatic Assay for human LYN Proto-Oncogene, Src family Tyrosine Kinase (LynA) (AID 2283173)
Procedure, shortened: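 Recombinant kinase with fluorescent substrate; product separated from substrate by electrophoretic mobility shift and read 1 h after dosing. Duplicate screen at 25 uM, then concentration-response up to 50 uM; activity scored as signal loss against DMSO.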

[18] = target: Protein deacetylase HDAC6 (Homo sapiens) (UniProt Q9UBN7); assay: NVS_ENZ_hHDAC6: NovaScreen (NVS) Enzymatic Assay for human Histone Deacetylase 6 (HDAC6) (AID 2283164)
Procedure, shortened: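 Recombinant human HDAC6 with fluorescent substrate, 1 h; product separated from substrate by electrophoretic mobility shift. Primary screen in duplicate at 25 uM; actives retested singly in concentration-response up to 50 uM, fitted relative to DMSO.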

[19] = target: human MAP Kinase-Activated Protein Kinase 2 (MAPKAPK2), MAPKAPK2 (gene 9261) (UniProt P49137); assay: NVS_ENZ_hMAPKAPK2: NovaScreen (NVS) Enzymatic Assay for human MAP Kinase-Activated Protein Kinase 2 (MAPKAPK2) (AID 2283178)
Procedure, shortened: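 Cell-free recombinant human MAPKAPK2 activity measured by fluorescence with electrophoretic mobility shift separation of substrate and product, 1 hr after dosing. Loss of signal versus DMSO; primary screen at 25 uM, concentration-response up to 50 uM.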

Measured: AC50

Chain of human Esterase Plasma (ES), BCHE (gene 590) (P06276 whole entry, looked up): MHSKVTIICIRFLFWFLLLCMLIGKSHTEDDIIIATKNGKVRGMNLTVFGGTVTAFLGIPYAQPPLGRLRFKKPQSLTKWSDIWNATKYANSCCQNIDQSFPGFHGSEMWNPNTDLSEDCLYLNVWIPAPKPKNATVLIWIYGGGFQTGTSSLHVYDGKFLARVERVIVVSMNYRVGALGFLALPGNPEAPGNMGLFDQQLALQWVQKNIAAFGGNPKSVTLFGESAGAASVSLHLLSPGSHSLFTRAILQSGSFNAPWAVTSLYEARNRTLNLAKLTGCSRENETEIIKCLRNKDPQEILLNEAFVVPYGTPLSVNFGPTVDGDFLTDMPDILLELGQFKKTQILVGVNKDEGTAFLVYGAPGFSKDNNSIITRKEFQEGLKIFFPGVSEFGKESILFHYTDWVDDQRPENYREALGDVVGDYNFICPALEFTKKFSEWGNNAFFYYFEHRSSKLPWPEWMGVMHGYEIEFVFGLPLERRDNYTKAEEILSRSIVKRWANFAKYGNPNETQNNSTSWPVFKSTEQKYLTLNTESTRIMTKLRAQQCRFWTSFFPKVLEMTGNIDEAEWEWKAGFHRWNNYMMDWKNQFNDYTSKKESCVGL
Chain of human Fibroblast Growth Factor Receptor 1 (FGFR1), FGFR1 (gene 2260) (P11362 whole entry, looked up): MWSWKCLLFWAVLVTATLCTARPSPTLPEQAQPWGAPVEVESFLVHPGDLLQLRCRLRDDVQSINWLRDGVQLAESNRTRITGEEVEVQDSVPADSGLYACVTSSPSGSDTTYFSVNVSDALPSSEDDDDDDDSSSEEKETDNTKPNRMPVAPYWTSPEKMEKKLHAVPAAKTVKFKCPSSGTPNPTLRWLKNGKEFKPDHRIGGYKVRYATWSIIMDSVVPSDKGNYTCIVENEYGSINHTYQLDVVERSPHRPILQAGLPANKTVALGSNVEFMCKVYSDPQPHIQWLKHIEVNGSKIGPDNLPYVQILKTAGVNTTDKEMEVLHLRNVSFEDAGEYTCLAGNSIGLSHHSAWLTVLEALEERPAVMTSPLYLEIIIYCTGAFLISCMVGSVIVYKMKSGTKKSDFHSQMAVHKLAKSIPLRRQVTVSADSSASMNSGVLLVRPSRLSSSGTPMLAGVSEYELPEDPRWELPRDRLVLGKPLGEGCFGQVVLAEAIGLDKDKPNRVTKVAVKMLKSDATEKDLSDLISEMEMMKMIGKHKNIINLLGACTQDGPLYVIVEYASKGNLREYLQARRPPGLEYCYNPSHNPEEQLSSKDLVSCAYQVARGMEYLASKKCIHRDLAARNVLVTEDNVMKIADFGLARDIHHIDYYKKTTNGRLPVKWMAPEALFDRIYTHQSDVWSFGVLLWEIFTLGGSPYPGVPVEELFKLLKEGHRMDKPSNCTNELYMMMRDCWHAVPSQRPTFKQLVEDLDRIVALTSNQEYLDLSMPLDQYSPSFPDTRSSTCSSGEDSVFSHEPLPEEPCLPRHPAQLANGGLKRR
Chain of human Dual Specificity Protein Phosphatase 3 (DUSP3), DUSP3 (gene 1845) (P51452 whole entry, looked up): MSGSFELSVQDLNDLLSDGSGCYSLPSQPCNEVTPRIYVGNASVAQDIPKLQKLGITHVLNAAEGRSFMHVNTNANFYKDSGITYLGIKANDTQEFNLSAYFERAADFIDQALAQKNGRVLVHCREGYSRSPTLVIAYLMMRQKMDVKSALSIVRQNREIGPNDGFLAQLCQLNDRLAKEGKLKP
Chain of human FYN Proto-Oncogene, Src family Tyrosine Kinase (Fyn), FYN (gene 2534) (P06241 whole entry, looked up): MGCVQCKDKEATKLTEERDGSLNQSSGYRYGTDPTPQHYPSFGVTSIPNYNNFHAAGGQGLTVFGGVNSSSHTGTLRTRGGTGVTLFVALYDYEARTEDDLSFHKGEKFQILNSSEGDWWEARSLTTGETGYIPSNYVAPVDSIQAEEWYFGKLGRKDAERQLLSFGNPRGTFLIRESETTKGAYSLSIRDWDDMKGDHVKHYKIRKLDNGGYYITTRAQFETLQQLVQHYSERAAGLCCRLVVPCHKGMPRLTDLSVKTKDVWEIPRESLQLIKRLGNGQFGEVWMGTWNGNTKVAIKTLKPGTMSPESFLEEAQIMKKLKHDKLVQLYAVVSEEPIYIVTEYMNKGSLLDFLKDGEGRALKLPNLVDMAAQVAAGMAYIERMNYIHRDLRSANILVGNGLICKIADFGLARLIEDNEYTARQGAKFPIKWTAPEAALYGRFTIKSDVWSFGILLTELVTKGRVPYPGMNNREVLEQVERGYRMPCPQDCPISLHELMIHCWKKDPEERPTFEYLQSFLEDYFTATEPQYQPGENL
Chain of human Ephrin type-A Receptor 2 (EphA2), EPHA2 (gene 1969) (P29317 whole entry, looked up): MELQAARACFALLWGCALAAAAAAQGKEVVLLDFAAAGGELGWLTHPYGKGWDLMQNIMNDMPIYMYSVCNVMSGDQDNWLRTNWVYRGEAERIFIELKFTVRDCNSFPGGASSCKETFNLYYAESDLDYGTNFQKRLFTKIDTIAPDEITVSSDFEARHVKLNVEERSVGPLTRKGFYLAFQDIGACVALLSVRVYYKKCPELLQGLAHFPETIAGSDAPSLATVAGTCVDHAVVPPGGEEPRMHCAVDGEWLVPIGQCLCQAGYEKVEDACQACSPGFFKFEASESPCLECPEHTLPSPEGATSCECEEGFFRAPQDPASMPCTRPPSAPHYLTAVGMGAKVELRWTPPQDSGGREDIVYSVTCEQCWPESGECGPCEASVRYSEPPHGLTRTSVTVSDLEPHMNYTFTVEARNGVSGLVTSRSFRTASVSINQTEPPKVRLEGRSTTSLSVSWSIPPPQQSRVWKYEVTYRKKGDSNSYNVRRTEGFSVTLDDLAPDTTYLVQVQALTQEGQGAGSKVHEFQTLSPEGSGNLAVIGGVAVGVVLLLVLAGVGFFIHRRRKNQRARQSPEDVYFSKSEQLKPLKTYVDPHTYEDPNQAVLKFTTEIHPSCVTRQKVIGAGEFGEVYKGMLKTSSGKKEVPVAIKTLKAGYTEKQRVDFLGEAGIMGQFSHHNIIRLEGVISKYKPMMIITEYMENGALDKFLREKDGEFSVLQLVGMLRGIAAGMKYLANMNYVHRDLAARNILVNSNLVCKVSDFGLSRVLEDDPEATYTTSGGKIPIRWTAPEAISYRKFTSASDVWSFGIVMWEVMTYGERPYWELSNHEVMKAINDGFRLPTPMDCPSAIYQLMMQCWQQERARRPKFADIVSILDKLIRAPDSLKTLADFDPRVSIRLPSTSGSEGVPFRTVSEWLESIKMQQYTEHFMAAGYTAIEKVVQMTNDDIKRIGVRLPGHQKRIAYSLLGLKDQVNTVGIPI
Chain of human Epidermal Growth Factor Receptor (EGFR), EGFR (gene 1956) (P00533 whole entry, looked up): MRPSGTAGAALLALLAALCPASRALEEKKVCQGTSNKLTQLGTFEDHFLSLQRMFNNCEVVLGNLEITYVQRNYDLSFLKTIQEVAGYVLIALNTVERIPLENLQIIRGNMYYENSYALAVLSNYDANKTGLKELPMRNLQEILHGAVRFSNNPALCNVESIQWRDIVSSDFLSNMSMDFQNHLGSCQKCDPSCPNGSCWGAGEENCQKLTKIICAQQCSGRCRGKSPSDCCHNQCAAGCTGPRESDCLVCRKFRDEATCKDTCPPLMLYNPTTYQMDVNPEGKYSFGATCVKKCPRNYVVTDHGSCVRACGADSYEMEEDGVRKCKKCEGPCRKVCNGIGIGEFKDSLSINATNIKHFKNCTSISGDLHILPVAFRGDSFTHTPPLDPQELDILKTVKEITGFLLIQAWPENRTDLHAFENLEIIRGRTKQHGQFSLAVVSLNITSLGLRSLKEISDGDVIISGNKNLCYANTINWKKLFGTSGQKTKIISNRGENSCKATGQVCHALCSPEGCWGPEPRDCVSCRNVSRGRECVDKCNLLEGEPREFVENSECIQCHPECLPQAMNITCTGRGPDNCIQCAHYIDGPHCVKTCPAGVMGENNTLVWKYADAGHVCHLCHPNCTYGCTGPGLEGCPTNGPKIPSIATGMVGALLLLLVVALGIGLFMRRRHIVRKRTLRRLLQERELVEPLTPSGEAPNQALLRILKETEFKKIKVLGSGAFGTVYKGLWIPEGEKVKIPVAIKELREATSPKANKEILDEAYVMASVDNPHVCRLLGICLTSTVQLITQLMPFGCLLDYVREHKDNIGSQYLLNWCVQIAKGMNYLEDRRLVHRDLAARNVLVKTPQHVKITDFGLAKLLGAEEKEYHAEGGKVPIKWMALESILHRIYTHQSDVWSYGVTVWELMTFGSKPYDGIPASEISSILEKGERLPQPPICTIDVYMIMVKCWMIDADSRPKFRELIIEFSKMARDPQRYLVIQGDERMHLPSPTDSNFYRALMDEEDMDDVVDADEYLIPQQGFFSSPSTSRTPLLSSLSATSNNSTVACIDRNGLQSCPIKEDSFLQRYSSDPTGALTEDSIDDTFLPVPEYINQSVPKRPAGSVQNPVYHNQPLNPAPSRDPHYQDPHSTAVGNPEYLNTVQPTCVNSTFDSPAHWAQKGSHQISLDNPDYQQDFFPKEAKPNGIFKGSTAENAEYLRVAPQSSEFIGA
Chain of human IkappaB Kinase alpha (IKKa), CHUK (gene 1147) (O15111 whole entry, looked up): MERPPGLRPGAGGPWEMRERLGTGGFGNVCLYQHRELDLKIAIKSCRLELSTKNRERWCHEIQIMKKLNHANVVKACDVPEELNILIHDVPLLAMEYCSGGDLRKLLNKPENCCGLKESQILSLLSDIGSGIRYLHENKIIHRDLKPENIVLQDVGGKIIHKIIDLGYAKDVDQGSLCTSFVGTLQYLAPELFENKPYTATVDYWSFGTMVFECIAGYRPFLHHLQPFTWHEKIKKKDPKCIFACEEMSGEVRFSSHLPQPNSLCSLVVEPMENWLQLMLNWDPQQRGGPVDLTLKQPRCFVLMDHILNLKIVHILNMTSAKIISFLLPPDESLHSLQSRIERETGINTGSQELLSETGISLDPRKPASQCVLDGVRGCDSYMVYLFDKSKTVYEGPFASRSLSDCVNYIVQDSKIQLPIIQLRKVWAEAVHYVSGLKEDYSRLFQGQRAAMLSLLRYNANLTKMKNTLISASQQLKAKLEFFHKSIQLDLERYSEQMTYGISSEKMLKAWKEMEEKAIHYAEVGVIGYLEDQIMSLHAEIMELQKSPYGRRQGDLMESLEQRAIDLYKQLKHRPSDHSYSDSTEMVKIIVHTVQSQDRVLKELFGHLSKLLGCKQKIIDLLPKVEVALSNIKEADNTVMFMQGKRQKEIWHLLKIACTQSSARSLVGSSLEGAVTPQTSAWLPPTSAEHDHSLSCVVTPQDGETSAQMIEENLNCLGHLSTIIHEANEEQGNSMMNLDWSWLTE

CCCCCCCCCCCCCN1CC(C)OC(C)C1 (configuration not stated)
inactive: [1] | [2] | [3] | [4] | [5]

CC(C)(O)c1cnn2c(-c3ccc(F)c(-c4c(F)cccc4C#N)c3)cnc2n1
active: [6] 40.8 µM

ClCCOCCCl
inactive: [7] | [8] | [9]

CCNS(=O)(=O)C(F)(F)C(F)(F)C(F)(F)C(F)(F)C(F)(F)C(F)(F)C(F)(F)C(F)(F)F
inactive: [7] | [6] | [2] | [10] | [8] | [11] | [12] | [13] | [14]

Oc1ccccc1Cl
inactive: [2] | [8]

O=[N+]([O-])c1ccc(Oc2ccc(Cl)cc2Cl)cc1
inactive: [1] | [15]

Nc1ccc([N+](=O)[O-])cc1
inactive: [16]

COP(=S)(OC)SCN1C(=O)c2ccccc2C1=O
inactive: [6]

CN(C)C(=O)Nc1ccc(Cl)cc1
inactive: [2] | [3] | [17] | [15]

CCC[CH2][Sn]([Cl])([CH2]CCC)[CH2]CCC
active: [6] 6.34 µM
inactive: [4]

C1=Cc2cccc3cccc1c23
inactive: [6] | [3]

CCN(CC)N=O
inactive: [16] | [7] | [2] | [8] | [4] | [18] | [12] | [9] | [19]

CCOc1cccc(C2(N3CCN(c4ccccc4)CC3)CCC(C)CC2)c1 (configuration not stated)
inactive: [3]
